Data published in PubChem BioAssay (NCI).
Compounds without any hit were thinned out: in the full panel of roughly 79,000, 15% have a hit. Unmarked numbers belong to inactive results. Calls of active or inactive are those of the source. Rule as the data show it: active = growth inhibition above about 70%; inactive = the rest.

Experiments:
[1] = NCI Yeast Anticancer Drug Screen. Data for the rad50 strain (AID 155);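 also: 0% = growth of vehicle-only cultures of the same strain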; conditions: S. cerevisiae rad50 strain growth inhibition; at 50.0 µM; active compounds read high
In short: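 Genetically altered yeast (DNA repair pathway); compound treatment; growth inhibition vs vehicle ctrl.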

[2] = NCI Yeast Anticancer Drug Screen. Data for the mec2-1 strain (AID 157); conditions: S. cerevisiae mec2-1 strain, at 50.0 µM, active compounds read high
In short: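 Strain: mec2-1 (DNA repair/cell cycle alteration). Compound exposure, then growth measured; inhibition expressed relative to vehicle.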

[3] = NCI Yeast Anticancer Drug Screen. Data for the sgs1 mgt1 strain (AID 161);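 also: 0% = growth of cultures given vehicle only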; conditions: S. cerevisiae sgs1 mgt1 strain, at 50.0 µM, active compounds read high
In short: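 Read-out: growth inhibition vs vehicle controls. Cells: mutant yeast strain deficient in DNA damage repair.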

[4] = NCI Yeast Anticancer Drug Screen. Data for the cln2 rad14 strain (AID 165);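 also: 0% = growth equal to vehicle treated cultures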; conditions: S. cerevisiae cln2 rad14 strain, at 50.0 µM, active compounds read high
In short: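 Compounds are applied to the cln2 rad14 yeast strain, and growth is then compared with that of vehicle-treated cultures to give inhibition.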

[5] = NCI Yeast Anticancer Drug Screen. Data for the bub3 strain (AID 167); conditions: S. cerevisiae bub3 mutant strain, at 50.0 µM, active compounds read high
In short: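 Yeast carrying a defined mutation is treated with each compound, and growth is compared with that of vehicle-exposed cells to give inhibition.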

[6] = NCI Yeast Anticancer Drug Screen. Data for the mlh1 rad18 strain (AID 175); conditions: S. cerevisiae mlh1 rad18 strain growth inhibition; at 50.0 µM; active compounds read high
In short: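 Read-out is yeast growth inhibition, calculated against vehicle-only controls. The compound was applied to a strain engineered with DNA damage repair alterations.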

| SMILES | growth inhibition [1] | growth inhibition [2] | growth inhibition [3] | growth inhibition [4] | growth inhibition [5] | growth inhibition [6] |
| --- | --- | --- | --- | --- | --- | --- |
| CC(C)(C)N/N=C(\C(=O)Nc1cccc(Cl)c1)C1C(=O)Nc2ccccc2S1=O (configuration not stated) | -31.1% | -43.8% | -24.6% | 10.7% | -11.2% | 8.75% |
| Brc1ccccc1-c1nnc(-c2cccc3ccccc23)o1 | -20.9% | -59.9% | -15.3% | -10.8% | -26.6% | -23.2% |
| CN(C)/C(N)=N/S(=O)(=O)c1ccc(C#N)cc1 | 5% | 2.85% | -0.25% | 6.1% | 4.7% | 2.45% |
| NCC1OC(n2cnc3c(N)ncnc32)CC1O (configuration not stated) | -16.1% | -2.75% | -17.8% | 0.65% | -28.6% | -7.85% |
| O=C(Cl)c1ccc2ccccc2c1 | 45.8% | 8.3% | 3% | -43% | -20.4% | 29.4% |
| COc1cc(-c2c(C#N)c(OC)[nH]c(=O)c2C#N)cc(OC)c1OC | 3.85% | 13.3% | 7.55% | 13.4% | 1.85% | -0.45% |
| CC1(C)CCC(C2=CC(=O)c3c(O)ccc(O)c3C2=O)O1 (configuration not stated) | -8.25% | -17.1% | 10.5% | 17.9% | -12.6% | -2.8% |
| COC(=O)c1cc(=O)c2scc(C)[n+]2[nH]1 | -5.4% | -10.8% | 18.9% | 9.55% | -3.05% | -5.3% |
| O=C1CCC(N2C(=O)c3ccccc3C2=O)C(=O)O1 (configuration not stated) | -21.9% | -5.45% | -0.95% | -38% | 8.5% | -12.9% |
| NNC(=O)c1cccc2c1Oc1ccccc1S2 | 21.5% | -12.9% | 10.9% | -63.9% | -11.9% | 25.1% |
| CCOC(=O)C1=C(c2ccccc2)N=c2ccccc2=S1C (configuration not stated) | 7.25% | -2.3% | 18.1% | -3.35% | 5.1% | 20.4% |
| O=C(Cc1ccccc1)NCc1ccccc1 | -1.7% | -7.15% | 13.9% | -3.3% | 2.55% | 8.7% |
| CC(OC(C(O)C=O)C(O)C(O)CO)C(=O)N[C@@H](C)C(=O)O (some centres not stated) | 6.1% | -8.55% | -0.75% | -2.45% | -9.2% | 25.8% |
| COC(=O)C(C(=O)C(=O)Nc1cccc(O)c1)c1nc2ccc(Cl)cc2[nH]c1=O (configuration not stated) | -19% | -3.95% | -41.3% | 2.55% | -8.65% | -13.9% |
| CC1C(O)CC23COC(=O)C2=CCCC3C1(C)CCC1COC(=O)C1 (configuration not stated) | -5.05% | -21.9% | 17.9% | 5.85% | -10.4% | 7.45% |
| CCN(CC)C(=O)Cc1ccc2c3c(cccc13)CC2 | -2.45% | -2.05% | -1.75% | -0.75% | 1.6% | 11.6% |
| C/C(=N\NC(N)=O)c1sc(-c2nc(C)c(/C(C)=N/NC(N)=O)s2)nc1C | 32.8% | 22.8% | 20.9% | 43.3% | -16.1% | 27.5% |
| Clc1ccc(Cl)s1 | 34.5% | 3.55% | 20.3% | 18.6% | 14% | 26.1% |
| NC(CCCCC(N)C(=O)c1ccccc1)C(=O)c1ccccc1 (configuration not stated) | -11.9% | -7.45% | -4.85% | -15.9% | 1.55% | 3.25% |
| O=C(COc1ccc(Cl)cc1)N(c1ccccc1)C1CCCCC1 | 95.9% (active) | 98.3% (active) | 97.5% (active) | 96.2% (active) | 95.2% (active) | 96.9% (active) |
| Cc1c(C=O)cc(-c2ccccc2)n1C | -16.2% | -3.25% | -4.85% | -8.45% | -7.1% | -1.6% |

| SMILES | growth inhibition [1] | growth inhibition [2] | growth inhibition [3] | growth inhibition [4] | growth inhibition [5] | growth inhibition [6] |
| --- | --- | --- | --- | --- | --- | --- |
| CNc1c(F)cc(C#N)cc1F | 12.1% | 11.1% | 1.75% | 3.8% | 0.75% | 10.8% |
| CCCCC(CC)COC(=O)CSC#N (configuration not stated) | -6.7% | -7.55% | -9.85% | -15.6% | 2.05% | -15.1% |
| COC(=O)c1cc(C)c2c3ccccc3n(C)c2c1C(=O)OC | 19.6% | -0.4% | -8.9% | -1.5% | -9.9% | -13.5% |
| N#CC(C#N)=C1C=Cc2ccccc2O1 | 27.9% | -1.35% | 0.9% | 5.15% | -1.4% | 43.9% |
| O=[N+]([O-])c1ccc(P(=O)(Nc2ccc(Cl)cc2)Nc2ccc(Cl)cc2)cc1 | 95.7% (active) | 96.8% (active) | 95.1% (active) | 91.8% (active) | 94.8% (active) | 97.1% (active) |
| CC(C)C(C(N)=O)C(C)C | 3.6% | -6.4% | -3.65% | 10.7% | 0% | -1.2% |
| COC(=O)CC1(C(=O)OC)Nc2ccccc2C(=O)O1 (configuration not stated) | 2.65% | 21.7% | 18.8% | -11.1% | -11.1% | 2.9% |
| COc1cc(C(O)CCBr)c(OC)cc1C (configuration not stated) | -23.2% | -19.8% | -20.2% | -0.85% | -1.4% | 19.9% |
| NC(=O)C1CCCN(C2OC(COP(=O)(O)OP(=O)(O)OCC3OC(n4cnc5c(N)ncnc54)C(OP(=O)(O)O)C3O)C(O)C2O)C1 (configuration not stated) | 5.85% | -15.1% | 15.2% | 1.5% | 16.3% | -0.9% |
| O=C(SCc1oc2ccccc2c1O)c1ccccc1 | 12.8% | 13.7% | 16.5% | -3.75% | -7.3% | 13.3% |
| CNCCCC1c2ccccc2C=Cc2ccccc21 | 5.5% | 2.9% | 12.8% | -1.7% | 0.15% | 11.8% |
| S=C(NNC1=NCCN1)Nc1ccccc1 | -54% | -19.9% | -19.8% | 3.15% | -20.9% | -12.7% |
| O=C(/C=N/O)Nc1ccccc1I | 3.95% | -9.95% | 20.4% | 16.6% | 18.1% | -3.5% |
| CC(C)NC(=O)Nc1ccccc1Cl | -4.45% | -8.9% | 6.9% | -28.8% | -11.8% | -0.7% |
| CN(C)C(=O)CCCC(=O)c1cccc([N+](=O)[O-])c1 | 9.55% | 3.5% | 3.7% | 10.6% | 16% | -13.3% |
| N#CC1CCCCCC1 | 0.8% | -12.4% | 5.7% | 2.6% | 8.15% | 5.85% |
| CC1=C(C(=O)OC2CC3CCC2(C)C3(C)C)C2Nc3ccccc3N(C)C2O1 (configuration not stated) | -4.75% | -8.8% | -3.65% | -3.2% | -8.4% | 6.95% |
| Cc1oc2nc(N(C)C)n3nnnc3c2c1C | -0.35% | -8.5% | -6.15% | -4.1% | 25.3% | -14.4% |
| CCOC(=O)Nc1cccc(F)c1 | -10.9% | 14.7% | 22.9% | -44.6% | -21.1% | -0.5% |
| CN1CCC(CN)(c2ccccc2)CC1 | 14.1% | 14.9% | 0.35% | -6.5% | 9.7% | 11.3% |
| Cc1ccc(S(=O)(=O)Nc2cccc3c(=O)[nH]cnc23)cc1 | 1.6% | -13.8% | 1.2% | -37.2% | 10.3% | 18.8% |
